This is an account of results in the antibiotic and cytotoxicity screens of Wong et al. (2023).

SMILES strings stand for the structures. The whole screen tested about 39,000 compounds, of which about 3,300 (8.5%) were called active. What follows is part of a selection rich in actives, with near analogues and random picks from the rest.

The subject of the assay is HepG2. Kind of assay: cytotoxicity call (relative viability < 0.9). The settings on record: 10 µM.
Consider `C[C@@H]1CN([C@@H](C)CO)C(=O)c2cc(NC(=O)Cc3ccccc3)ccc2O[C@@H](C)CCCCO[C@H]1CN(C)Cc1ccc(C(F)(F)F)cc1`, for which the cytotoxicity call was “inactive”. The result for `C[C@H](CO)N1C[C@H](C)[C@H](CN(C)S(=O)(=O)c2ccccc2)Oc2ncc(C#Cc3ccccc3)cc2C1=O` reads “inactive”; that for `Cc1ccc(S(=O)(=O)Nc2ccc3c(c2)C(=O)N([C@H](C)CO)C[C@H](C)[C@@H](CN(C)C(=O)Cc2ccccc2)OCCCC[C@H](C)O3)cc1`, “inactive”. For the compound `C[C@H](CO)N1C[C@H](C)[C@H](CN(C)Cc2ccccc2)OCCCC[C@H](C)Oc2ccc(NS(=O)(=O)c3ccc(Cl)cc3)cc2C1=O`, the cytotoxicity call was “inactive”. For `C[C@@H]1CN([C@H](C)CO)C(=O)c2cc(NC(=O)CCC(F)(F)F)ccc2O[C@@H](C)CCCCO[C@@H]1CN(C)CC1CCCCC1`, the cytotoxicity call was “inactive”.

With `C[C@H]1CCCCO[C@@H](CN(C)C(=O)Nc2ccc(C(F)(F)F)cc2)[C@@H](C)CN([C@@H](C)CO)C(=O)c2cc(NC(=O)c3ccncc3)ccc2O1`, the cytotoxicity call was “inactive”. The value for `Cc1ccc(S(=O)(=O)Nc2ccc3c(c2)C(=O)N([C@@H](C)CO)C[C@H](C)[C@H](CN(C)Cc2ccncc2)OCCCC[C@H](C)O3)cc1` was “inactive”; that for `C[C@H]1CCCCO[C@H](CN(C)S(=O)(=O)c2ccc(Cl)cc2)[C@@H](C)CN([C@@H](C)CO)C(=O)c2cc(NC(=O)Nc3ccc4c(c3)OCO4)ccc2O1` was “active”. As for `C[C@@H]1CN([C@@H](C)CO)C(=O)c2cc(NC(=O)c3ccncc3)ccc2O[C@@H]1CN(C)S(=O)(=O)c1cccs1`, the cytotoxicity call is “inactive”. `C[C@@H]1CCCCO[C@@H](CN(C)Cc2ccc(Cl)c(Cl)c2)[C@H](C)CN([C@H](C)CO)C(=O)c2cc(NS(=O)(=O)c3ccc(Cl)cc3)ccc2O1`: the cytotoxicity call was “active”. Take `COCC(=O)N1C[C@H](C)[C@@H](OC)CN(C)C(=O)c2cc(NC(=O)Nc3ccccc3)ccc2OC[C@@H]1C`: the cytotoxicity call was “inactive”. Take `C[C@@H]1CCCCO[C@@H](CN(C)Cc2ccc(Cl)c(Cl)c2)[C@@H](C)CN([C@@H](C)CO)C(=O)c2cc(NC(=O)Nc3ccc(C(F)(F)F)cc3)ccc2O1`: the cytotoxicity call was “inactive”. The value for `COC(=O)C(Cc1ccccc1)NC(=O)C(N)CC(=O)O` (configuration not stated) was “inactive”. The value for `C=CC(=O)NCCN1CCCCC1` was “inactive”; that for `C[C@@H]1CCCCO[C@H](CN(C)C(=O)Nc2ccccc2)[C@H](C)CN([C@H](C)CO)C(=O)c2cc(NC(=O)NC3CCCCC3)ccc2O1` was “inactive”; that for `COc1ccccc1CNC(=O)C[C@H]1C[C@H]2c3cc(NC(=O)Nc4ccc(C(F)(F)F)cc4)ccc3O[C@H]2[C@H](CO)O1` was “inactive”. On to `Cn1cnc(-c2cc3nccc(Oc4ccc(NC(=S)NC(=O)Cc5ccccc5)cc4F)c3s2)c1`, for which the cytotoxicity call was “inactive”.

On to `COc1ccc(cc1)CN1C[C@]2(CN(C2)S(=O)(=O)c2cn(cn2)C)c2c([nH]c3cc(ccc23)OC)[C@H]1CO`, for which the cytotoxicity call is “inactive”. Turning to `C[C@@H]1CCCCO[C@H](CN(C)C(=O)NC2CCCCC2)[C@H](C)CN([C@@H](C)CO)C(=O)c2cc(NC(=O)C3CCCCC3)ccc2O1`, the cytotoxicity call is “inactive”. For `C[C@H](CO)N1C[C@H](C)[C@@H](CN(C)S(=O)(=O)c2ccc(Cl)cc2)OCCCC[C@H](C)Oc2ccc(NC(=O)CCC(F)(F)F)cc2C1=O`, the cytotoxicity call is “inactive”. Consider `C[C@H]1CN([C@@H](C)CO)C(=O)c2ccccc2-c2ccccc2CO[C@@H]1CN(C)Cc1ccc(Cl)c(Cl)c1`, for which the cytotoxicity call was “inactive”.

Regarding `Cc1noc(C)c1S(=O)(=O)Nc1ccc2c(c1)CC(=O)N([C@H](C)CO)C[C@H](C)[C@@H](CN(C)Cc1ccc(Oc3ccccc3)cc1)O2`, the cytotoxicity call is “active”. As to `C[C@@H]1CCCCO[C@H](CN(C)S(=O)(=O)c2ccccc2)[C@@H](C)CN([C@@H](C)CO)C(=O)c2cc(NC(=O)Nc3ccc4c(c3)OCO4)ccc2O1`, the cytotoxicity call was “inactive”. The result for `C[C@@H]1CN([C@@H](C)CO)C(=O)c2cc(NC(=O)NC3CCCCC3)ccc2O[C@@H](C)CCCCO[C@@H]1CN(C)C(=O)Nc1ccccc1` reads “inactive”; that for `COc1ccc(CN(C)C[C@H]2OCCCC[C@H](C)Oc3ccc(NS(=O)(=O)c4ccc(F)cc4)cc3C(=O)N([C@@H](C)CO)C[C@@H]2C)cc1`, “inactive”; that for `COc1ccc(NC(=O)Nc2ccc3c(c2)CC(=O)N([C@@H](C)CO)C[C@@H](C)[C@@H](CN(C)Cc2ccc(-c4ccccc4)cc2)O3)cc1`, “active”.

Consider `C[C@@H]1CCCCO[C@@H](CN(C)S(=O)(=O)c2ccc(F)cc2)[C@@H](C)CN([C@@H](C)CO)C(=O)c2cc(NC(=O)Cc3ccccc3)ccc2O1`, for which the cytotoxicity call is “active”. In the case of `[N-]=[N+]=NCc1ccccc1C[C@]1(C(=O)NCc2ccccc2)N=C(c2ccc(OCCCO)cc2)O[C@H]1c1ccccc1`, the cytotoxicity call was “active”. For the compound `CN(C)C1C(O)=C(C(N)=O)C(=O)C2(O)C(O)=C3C(=O)c4c(O)cccc4C(C)(O)C3C(O)C12.Cl` (configuration not stated), the cytotoxicity call was “inactive”. The value for `C[C@H](CO)N1C[C@H](C)[C@H](CN(C)Cc2ccc3c(c2)OCO3)OCCCC[C@H](C)Oc2ccc(NS(=O)(=O)c3ccccc3)cc2C1=O` was “inactive”; that for `C[C@@H]1CN([C@@H](C)CO)C(=O)CCCn2nncc2CO[C@H]1CN(C)C(=O)Nc1ccc2c(c1)OCO2` was “inactive”; that for `COc1ccc(S(=O)(=O)N(C)C[C@@H]2Oc3ccc(NC(=O)NC(C)C)cc3CC(=O)N([C@@H](C)CO)C[C@H]2C)cc1` was “inactive”. On to `C[C@@H]1CN([C@H](C)CO)C(=O)Cc2cc(NC(=O)CCCCCC(=O)Nc3ccccc3N)ccc2O[C@H]1CN(C)Cc1ccc(Oc2ccccc2)cc1`, for which the cytotoxicity call was “inactive”.

Consider `CC(C)NC(=O)Nc1ccc2c(c1)C(=O)N([C@@H](C)CO)C[C@H](C)[C@H](CN(C)Cc1ccc(C(F)(F)F)cc1)OCCCC[C@H](C)O2`, for which the cytotoxicity call is “inactive”. Turning to `C[C@@H]1CN([C@@H](C)CO)C(=O)c2cc(NS(=O)(=O)c3ccc(F)cc3)ccc2O[C@@H](C)CCCCO[C@H]1CN(C)S(=O)(=O)c1ccc(Cl)cc1`, the cytotoxicity call is “inactive”. With `CC(C)CC#Cc1ccc2c(c1)O[C@H](CN(C)C(=O)C1CCOCC1)[C@@H](C)CN([C@@H](C)CO)S2(=O)=O`, the cytotoxicity call was “inactive”. As for `C[C@H](CO)N1C[C@H](C)[C@@H](CN(C)C(=O)Nc2ccc(C(F)(F)F)cc2)Oc2ccc(NS(=O)(=O)c3ccc(Cl)cc3)cc2C1=O`, the cytotoxicity call is “inactive”. As for `CC1(C)OC(=O)C2(C(=O)O1)[C@@H](c1ccc(-c3cccc(Br)c3)cc1)CC(=O)C[C@H]2c1ccccc1`, the cytotoxicity call is “inactive”.

For `Cc1noc(C)c1S(=O)(=O)Nc1ccc2c(c1)CC(=O)N([C@H](C)CO)C[C@@H](C)[C@H](CN(C)Cc1ccc(-c3ccccc3)cc1)O2`, the cytotoxicity call was “inactive”. On to `C[N+](C)(C)CCCC[C@@H]1NC(=O)[C@H]2C[C@@H](C(=O)NCc3ccc(F)cc3)[C@@H](c3ccc(O)cc3)N2C1=O`, for which the cytotoxicity call was “inactive”. As for `C[C@@H]1CN([C@@H](C)CO)C(=O)c2cc(NC(=O)Cc3ccccc3)ccc2O[C@@H](C)CCCCO[C@H]1CN(C)Cc1ccncc1`, the cytotoxicity call is “inactive”. For `C[C@@H]1CCCCO[C@@H](CN(C)C(=O)Nc2ccccc2)[C@H](C)CN([C@H](C)CO)C(=O)c2cc(NC(=O)NC3CCCCC3)ccc2O1`, the cytotoxicity call was “inactive”. For `C[C@@H]1CCCCO[C@H](CN(C)S(=O)(=O)c2ccccc2)[C@H](C)CN([C@H](C)CO)C(=O)c2cc(NS(C)(=O)=O)ccc2O1`, the cytotoxicity call was “inactive”.

For the compound `COc1ccccc1CNC(=O)C[C@@H]1C[C@@H]2c3cc(NC(=O)c4ccc5c(c4)OCO5)ccc3O[C@@H]2[C@@H](CO)O1`, the cytotoxicity call was “inactive”. Take `C[C@H]1CN([C@@H](C)CO)C(=O)Cc2cc(NC(=O)Nc3ccc(F)cc3)ccc2O[C@@H]1CN(C)Cc1ccc(Oc2ccccc2)cc1`: the cytotoxicity call was “active”.

As to `CCCNCC(O)COc1ccccc1C(=O)CCc1ccccc1.Cl` (configuration not stated), the cytotoxicity call was “active”. Take `C[C@H]1CN([C@@H](C)CO)C(=O)Cc2cc(NC(=O)Nc3cc(Cl)cc(Cl)c3)ccc2O[C@H]1CN(C)S(=O)(=O)c1ccc(Cl)cc1`: the cytotoxicity call is “active”. The result for `COc1ccc(S(=O)(=O)Nc2ccc3c(c2)CC(=O)N([C@H](C)CO)C[C@H](C)[C@H](CN(C)S(=O)(=O)c2cn(C)cn2)O3)cc1` reads “inactive”; that for `COc1oc(C(=O)NC2CCCCC2)c(-c2ccc(Cl)cc2)c1S(=O)(=O)c1ccc(Cl)cc1`, “inactive”. The result for `O=S(=O)(O)c1cc(O)ccc1O` reads “active”; that for `C[C@@H]1CCCCO[C@H](CN(C)S(=O)(=O)c2ccc(Cl)cc2)[C@H](C)CN([C@@H](C)CO)C(=O)c2cc(NS(=O)(=O)c3ccc(Cl)cc3)ccc2O1`, “active”; that for `Cc1noc(C)c1S(=O)(=O)N(C)C[C@@H]1Oc2ccc(NS(=O)(=O)c3ccc(F)cc3)cc2CC(=O)N([C@H](C)CO)C[C@@H]1C`, “inactive”. As for `Cl.OC(c1cc(C(F)(F)F)nc2c(C(F)(F)F)cccc12)C1CCCCN1` (configuration not stated), the cytotoxicity call was “active”. The value for `COc1cccc(C#Cc2ccc([C@@H]3[C@H]4CN(S(=O)(=O)c5ccccc5C)CC(=O)N4[C@H]3CO)cc2)c1` was “inactive”; that for `O=C(C[C@@H]1C[C@H]2c3cc(NC(=O)c4cccnc4)ccc3O[C@H]2[C@@H](CO)O1)NCc1cc(F)ccc1F` was “inactive”. For the compound `C[C@@H]1CN([C@H](C)CO)C(=O)c2cc(NC(=O)Nc3ccc(C(F)(F)F)cc3)ccc2O[C@H]1CN(C)Cc1ccc(-c2ccccc2)cc1`, the cytotoxicity call was “active”. In the case of `C[C@H](CO)N1C[C@H](C)[C@H](CN(C)Cc2ccc(Oc3ccccc3)cc2)Oc2c(NC(=O)c3nc4ccccc4s3)cccc2C1=O`, the cytotoxicity call was “inactive”. Consider `C=C/C=C/[C@H]1C(=C)CN([C@H](Cc2ccc(-n3cc(COc4ccccc4/C=C(C)/C=C/C(=O)NO)nn3)cc2)C(=O)OC)[C@@H]1[C@H](O)Cc1ccccc1`, for which the cytotoxicity call is “inactive”. Consider `Nc1nc(=O)c2nc(CNc3ccc(C(=O)N[C@@H](CCC(=O)O)C(=O)O)cc3)cnc2[nH]1`, for which the cytotoxicity call is “inactive”. Consider `CCOC(=O)C[n+]1ccccc1C`, for which the cytotoxicity call is “inactive”. On to `Cc1ccc(S(=O)(=O)N(C)C[C@H]2OCCCC[C@@H](C)Oc3ccc(NC(=O)NC4CCCCC4)cc3C(=O)N([C@@H](C)CO)C[C@H]2C)cc1`, for which the cytotoxicity call was “inactive”. On to `CC(=O)N[C@@H]1C[C@H](O)[C@@H](O)CCC(=O)N[C@H](c2ccccc2)COC1=O`, for which the cytotoxicity call was “inactive”.

Take `C[C@@H]1CN([C@H](C)CO)C(=O)Cc2cc(NC(=O)c3ccncc3)ccc2O[C@H]1CN(C)Cc1ccc(C(=O)O)cc1`: the cytotoxicity call is “inactive”.
